The source of these data is ChEMBL document CHEMBL1857833, “Screening and optimization of specific chemical series against human African Trypanosomiasis (HAT)”.

As usually defined, the % inhibition is the relative decrease from the control value, in per cent.

Screen size: about 4,400 compounds; about 390 (8.9%) showed an effect of 50% or more. The entries come from a sample that favours strong results as a whole.

The test system of the assay is Trypanosoma brucei. In words: DNDI: Inhibition of Human African Trypanosomiasis, SBRI 427, in vitro at 2 ug.mL-1. It counts as functional.
With `COc1ccc(NCc2coc(-c3ccc(F)cc3)n2)cc1`, the “% inhibition” value is given as -3%.
For `C=CCN(CC=C)Cc1coc(-c2ccc(OC)cc2)n1` the value was 1%; for `Clc1ccccc1-c1nc(CN2CCCc3ccccc32)co1`, 1%; for `C=CCN1CCN(/C(=N\O)c2cccnc2OCC(F)(F)F)CC1`, 7%.
For `O/N=C(\NC1CC1)c1cccnc1Oc1ccccc1F` the value was 78%; for `O/N=C(\NCc1ccccc1)c1ccnc(Oc2ccc(F)c(Cl)c2)c1`, 24%; for `CCOC(=O)C1CCCCN1Cc1coc(-c2cccc(OCC)c2)n1` (centres undefined), 2%.
For `COc1ccc(-c2nc(CN3CCc4ccccc4C3)co2)cc1` the value was -8%; for `Cc1ccc(/C(=N/O)NCc2ccccn2)c(OCc2cccc(F)c2)n1`, -1%.
`COc1ccc(-c2nc(Cn3nc(C)cc3C)co2)cc1`: the “% inhibition” value worked out at -6%.
As for `Cc1ccc(/C(=N/O)NC(C)C)c(Oc2cccc(C(C)C)c2)n1`, the “% inhibition” value is 7%.
For the molecule `Cc1cn(Cc2coc(-c3cccc(F)c3)n2)c(C)n1`, the “% inhibition” value was found to be 5%.
The value for `Cc1ccc(Oc2ncccc2/C(=N/O)NCc2ccccc2)c2c1CCC2` was 99%; that for `CC1CC(N/C(=N\O)c2cccnc2Oc2ccc(F)c(Cl)c2)CC(C)(C)C1` (centres undefined) was 100%.
As for `Cc1cc(Oc2ccc(/C(=N/O)N3CC(C)CC(C)C3)cn2)cc(C(C)C)c1` (centres undefined), the “% inhibition” value is given as 4%.
As for `CCCCCCC(C)NCc1coc(-c2ccc(O)cc2)n1` (centres undefined), the “% inhibition” value is listed as 52%.
The value for `CCN(CC)CCNCc1coc(-c2ccc(F)cc2)n1` was -17%; that for `CC1CCC(N/C(=N\O)c2cccnc2Oc2ccccc2Cl)CC1` (centres undefined) was 99%; that for `Cc1cc(C)cc(Oc2ccc(/C(=N/O)NCC3CC3)cn2)c1` was 99%.
The value for `COCC(C)N/C(=N\O)c1ccc(C)nc1Oc1cccc(F)c1` (centres undefined) was 20%.
The value for `Clc1ccc(-c2nc(CNC3CCN(Cc4ccccc4)C3)co2)c(Cl)c1` (centres undefined) was 18%; that for `CC(CCc1ccccc1)NCc1coc(-c2ccccc2Cl)n1` (centres undefined) was 8%; that for `c1ccc(CN2CCC(NCc3coc(-c4cccc5ccccc45)n3)C2)cc1` (centres undefined) was 14%.
Take `Cc1ccc(N(C)Cc2coc(-c3ccccc3Cl)n2)cc1`: the “% inhibition” value worked out at -9%.
The value for `COc1cccc(Oc2ccc(/C(=N/O)NC3CCCCC3)cn2)c1` was 98%; that for `COc1ccc(OC)c(NCc2coc(-c3ccccc3C)n2)c1` was 8%.
For `FC(F)(F)c1ccc(-c2nc(CN3CCC4(CC3)OCCO4)co2)cc1` the value was -8%.
As for `O/N=C(/c1cccnc1Oc1ccc(Cl)cc1)N1CCC2CCCCC2C1` (centres undefined), the “% inhibition” value is reported as -20%.
For `CC(C)(C)CN/C(=N\O)c1ccnc(Oc2ccc(F)c(Cl)c2)c1` the value was 96%; for `COCCN/C(=N\O)c1ccnc(Oc2ccc(SC)cc2)c1`, -13%; for `CC(C)c1ccc(N/C(=N\O)c2ccc(Oc3ccc(-n4ccnc4)cc3)nc2)cc1`, 11%.
On to `C=COCCCNCc1coc(-c2ccc(C(C)(C)C)cc2)n1`, for which the “% inhibition” value is recorded as 53%.
The value for `Cc1ccc(Oc2ncccc2/C(=N/O)N2CCC3CCCCC3C2)c2c1CCC2` (centres undefined) was -7%; that for `Oc1ccc(-c2nc(CN(Cc3ccccc3)c3ccccc3)co2)cc1` was 11%; that for `O/N=C(\NCc1c(F)cccc1F)c1ccnc(Oc2cccc3c2CCCC3)c1` was 37%.
The value for `O/N=C(\NC1CCCCC1)c1ccc(Oc2ccc3ccccc3c2)nc1` was 77%; that for `COc1ccccc1CCNCc1coc(-c2ccccc2Br)n1` was 6%.
For the molecule `O/N=C(\NCc1cccnc1)c1cccnc1OCC1CCCCC1`, the “% inhibition” value is given as 6%.
For `c1ccc2c(-c3nc(CNCc4ccncc4)co3)cccc2c1` the value was 6%.
Turning to `CCOc1ccccc1-c1nc(CNC(C)c2ccc(C)cc2)co1` (centres undefined), the “% inhibition” value came to 15%.
The value for `CC(=O)c1ccc(N2CCN(Cc3coc(-c4ccccc4Cl)n3)CC2)cc1` was -7%; that for `Cc1ccc(CCNCc2coc(-c3cccc(F)c3)n2)cc1` was -9%.
For `COc1ccc(-c2nc(CNCc3cccc(C(F)(F)F)c3)co2)cc1` the value was -13%; for `Cc1cc(C)cc(CN/C(=N\O)c2cccnc2OCC(C)C)c1`, 92%.
The value for `Cc1ccccc1-c1nc(CNCC(C)(C)CN(C)C)co1` was -8%; that for `Cc1ccc(C(C)C)c(Oc2cc(/C(=N/O)NCC3CCCCC3)ccn2)c1` was 27%; that for `Cc1ccc(C)c(N2CCN(Cc3coc(-c4ccc(OC(F)(F)F)cc4)n3)CC2)c1` was 33%.
For the molecule `Cc1ccccc1-c1nc(CN(C)C2CCCCC2)co1`, the “% inhibition” value is reported as 10%.
The value for `O/N=C(\NCc1cccs1)c1cccnc1Oc1c(F)cccc1F` was 73%; that for `CSc1ccccc1Oc1ncccc1/C(=N/O)NC1CCCC1` was 99%; that for `CC1CCC(N/C(=N\O)c2ccc(Oc3cccc4ccccc34)nc2)CC1` (centres undefined) was 19%.
Consider `COc1ccccc1CN/C(=N\O)c1cccnc1Oc1cccc(C)c1C`, for which the “% inhibition” value is 7%.
Turning to `COc1ccc(-c2nc(CNC(C)CCCC(C)C)co2)cc1` (centres undefined), the “% inhibition” value amounted to -10%.
Take `CCOc1ccc(-c2nc(Cn3ccnc3C(C)C)co2)cc1`: the “% inhibition” value is 10%.
The value for `Clc1ccccc1-c1nc(CNC(c2ccccc2)c2ccccc2)co1` was 6%.
Take `Cc1ccc(/C(=N/O)NC2CC(C)CC(C)(C)C2)c(Oc2cc(Cl)ccc2Cl)n1` (centres undefined): the “% inhibition” value is 7%.
As to `CC(C)c1cccc(Oc2cc(/C(=N/O)N3CCN(c4ccccc4)CC3)ccn2)c1`, the “% inhibition” value came out at 86%.
The value for `c1ccc2c(CNCc3coc(-c4cccc5ccccc45)n3)cccc2c1` was 14%; that for `Oc1ccc(-c2nc(CN3CCc4ccccc4C3)co2)cc1` was 8%; that for `COc1ccc(-c2nc(CNC34C[C@H]5C[C@@H](C3)C[C@@H](C4)C5)co2)cc1` was 3%.
The value for `Cc1ccc(-c2nc(CN3CC[C@@H]4CCCC[C@@H]4C3)co2)cc1` was -5%; that for `CN(CCc1ccccn1)Cc1coc(-c2ccccc2Cl)n1` was 10%.
As for `CN(CCCNCc1coc(-c2ccc(C(F)(F)F)cc2)n1)c1ccccc1`, the “% inhibition” value is on record as -7%.
For `O/N=C(/c1ccnc(Oc2ccc(F)c(Cl)c2)c1)N1CCN(c2ccc(F)cc2)CC1` the value was 34%; for `Cc1ccc(/C(=N/O)N2CCCCC2)c(Oc2ccc(-n3ccnc3)cc2)n1`, 12%.
On to `Cc1cc(C)cc(CN/C(=N\O)c2ccc(Oc3cc(C)cc(C)c3)nc2)c1`, for which the “% inhibition” value stood at -3%.
For `COCC(C)NCc1coc(-c2cccc(C)c2)n1` (centres undefined) the value was 19%.
The value for `CC(C)(C)CNCc1coc(-c2ccc(C(C)(C)C)cc2)n1` was 99%; that for `COc1ccccc1Oc1ncccc1/C(=N/O)NCC1CC1` was 96%.
The value for `CCC(CC)N/C(=N\O)c1ccc(C)nc1Oc1ccc(SC)c(C)c1` was 6%; that for `COc1ccc(CN/C(=N\O)c2ccc(C)nc2Oc2ccc(C)cc2OC)cc1` was 24%; that for `O/N=C(/c1ccc(Oc2ccc3ccccc3c2)nc1)N1CCC2CCCCC2C1` (centres undefined) was 28%.
`CC(C)c1ccc(Oc2ccc(/C(N)=N/O)cn2)cc1`: the “% inhibition” value is on record as 23%.
The value for `O/N=C(\NC1CCc2ccccc21)c1cccnc1Oc1c(F)cccc1F` (centres undefined) was 83%.
`Cc1ccc(/C(=N/O)N2C(C)CCCC2C)c(Oc2ccc(F)cc2)n1` (centres undefined): the “% inhibition” value is 28%.
For `Cc1cc(C)cc(Oc2ccc(/C(=N/O)N3C(C)CCC3C)cn2)c1` (centres undefined) the value was 6%; for `CCOc1ccccc1CN/C(=N\O)c1cccnc1Oc1ccc(C)c2c1CCC2`, 100%.
`CC1CC(C)CN(Cc2coc(-c3cccs3)n2)C1` (centres undefined): the “% inhibition” value is 2%.
The value for `Cc1cccc(-c2nc(Cn3nc(N)cc3C)co2)c1` was 9%; that for `O/N=C(\NCC1CCCCC1)c1ccc(Oc2ccc(F)cc2)nc1` was 28%.
For `Cc1ccc(N(C)Cc2coc(-c3cccc4ccccc34)n2)cc1` the value was 6%; for `O/N=C(/c1ccnc(Oc2ccc(F)c(F)c2)c1)N1CCCCCC1`, 12%.
For `Cc1ccc(/C(=N/O)N2CCSC2)c(Oc2ccc3oc4ccccc4c3c2)n1` the value was 14%; for `Clc1ccc(-c2nc(CNCc3ccncc3)co2)c(Cl)c1`, 9%.
With `Cc1ccc(/C(=N/O)N(C)Cc2ccco2)c(Oc2cccnc2)n1`, the “% inhibition” value is given as 13%.
For `CC1CCC(C)N1/C(=N\O)c1cccnc1Oc1ccc(-n2cncn2)cc1` (centres undefined) the value was 9%; for `COc1cccc(-c2nc(CNCc3ccc(C(C)(C)C)cc3)co2)c1`, 5%; for `CCCN/C(=N\O)c1ccc(C)nc1Oc1ccc(C)cc1OC`, 22%.
The value for `Cc1ccc(Oc2cc(/C(N)=N/O)ccn2)c2c1CCC2` was 16%; that for `Cc1ccc(/C(N)=N/O)c(Oc2ccc(F)c(Cl)c2)n1` was 20%.
For `COc1cc(-c2nc(CNC(C)c3ccccc3)co2)cc(OC)c1OC` (centres undefined) the value was 0%.
`Cc1ccc(/C(=N/O)N2CCCC2)c(OCc2ccccc2C)n1`: the “% inhibition” value was 10%.
The value for `Fc1ccc(-c2nc(CN3CCN(c4ccc(F)cc4)CC3)co2)cc1` was 52%; that for `Brc1ccc(-c2nc(CNCc3ccccn3)co2)cc1` was -9%; that for `COc1ccc(Oc2cc(/C(=N/O)NC3CC(C)CC(C)(C)C3)ccn2)cc1` (centres undefined) was 14%.
The value for `O/N=C(/c1cccnc1OCc1ccccc1)N1CCSCC1` was 13%; that for `CCCCN(CC#N)Cc1coc(-c2ccc(C)cc2)n1` was 7%; that for `CCOc1ccc(-c2nc(CNC3C[C@@H]4C[C@H]([C@H]3C)C4(C)C)co2)cc1` (some centres undefined) was 78%.
Consider `CCOc1ccccc1N(Cc1ccccc1)Cc1coc(-c2cccc(F)c2)n1`, for which the “% inhibition” value is listed as 1%.
The value for `CCc1ccc(Oc2ccc(/C(=N/O)NCc3ccc(OC)cc3)cn2)cc1` was 22%.
For `Fc1ccc(-c2nc(CN3CCN(c4cccc(Cl)c4)CC3)co2)cc1` the value was -16%.
In the case of `Cc1cccc(Oc2ncccc2/C(=N/O)NC2CCC(C)CC2)c1C` (centres undefined), the “% inhibition” value is 20%.
As to `Cc1cccc(Oc2ccc(/C(=N/O)N(C)C3CCCCC3)cn2)c1`, the “% inhibition” value is 4%.
For `CN(Cc1cccnc1)Cc1coc(-c2cccc(F)c2)n1` the value was -1%; for `CSc1ccc(Oc2nc(C)ccc2/C(=N/O)NC2CCCCC2)cc1`, 1%; for `COc1ccccc1CCNCc1coc(-c2cccc3ccccc23)n1`, 43%.
For `C[C@H]1C(NCc2coc(-c3cccs3)n2)C[C@@H]2C[C@H]1C2(C)C` (some centres undefined) the value was 87%; for `CCOc1ccc(Oc2nc(C)ccc2/C(=N/O)N2CC(C)CC(C)C2)cc1` (centres undefined), 8%; for `Cc1ccc(Oc2cc(/C(=N/O)NCc3cccs3)ccn2)c2c1CCC2`, 3%.
For `c1ccc2c(-c3nc(CN4CCC5(CC4)OCCO5)co3)cccc2c1` the value was 1%; for `Cc1cc(C)cc(CN/C(=N\O)c2ccc(Oc3cc(C)cc(C(C)C)c3)nc2)c1`, 19%; for `Cc1ccc(Oc2cc(/C(=N/O)N3CC(C)CC(C)C3)ccn2)c(C)c1` (centres undefined), 22%.
Regarding `Cc1ccc2cccc(Oc3cc(/C(=N/O)NC4CCC(C)CC4)ccn3)c2n1` (centres undefined), the “% inhibition” value was found to be 94%.
The value for `CSc1ccccc1Oc1ncccc1/C(=N/O)Nc1ccccc1` was 71%.
The value for `C[C@H]1C(NCc2coc(-c3cccc4ccccc34)n2)C[C@@H]2C[C@H]1C2(C)C` (some centres undefined) was 85%.
For `CCOc1ccccc1-c1nc(CNC(C)c2ccccc2)co1` (centres undefined) the value was -8%.
With `CN(CCC#N)Cc1coc(-c2cccc3ccccc23)n1`, the “% inhibition” value came to 7%.
For `O/N=C(\NCC1CCCCC1)c1ccnc(Oc2cccc3c2CCCC3)c1` the value was 96%; for `Cc1nccn1/C(=N\O)c1cccnc1Oc1ccccc1`, 10%.
